Sfp inh – blocks B. subtilis Sfp PPTase activity; Q9F4F7; Biochemical Sfp PPTase activity, qHTS; Potency, µM, inactives show largest response in the series, negative = inhibition, actives largely listed as inhibitors; 310,000 tested, 3.5% active;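 note: the enzyme is Sfp with the accession as filed and its product quenches rhodamine fluorescence; 0% = enzyme reaction without inhibitor and -100% = no enzyme wells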
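Compounds were incubated with enzyme (final 15 nM) for 15 min at room temperature before substrate addition started the reaction. Fluorescence at 525 nm excitation, 598 nm emission was recorded immediately and after 30 minutes.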
TrxR1 substrate – is turned over as a substrate by rat TrxR1; purified TrxR1 substrate turnover, NADPH consumption readout; Potency, µM (highest dose often 114 µM), without a hit: at the top dose activity change, negative = substrate turnover; 390,000 tested, 0.01% active; O89049; note: nearly all actives have a fitted effect of over 50% in size
Target sequence (O89049 whole entry, looked up): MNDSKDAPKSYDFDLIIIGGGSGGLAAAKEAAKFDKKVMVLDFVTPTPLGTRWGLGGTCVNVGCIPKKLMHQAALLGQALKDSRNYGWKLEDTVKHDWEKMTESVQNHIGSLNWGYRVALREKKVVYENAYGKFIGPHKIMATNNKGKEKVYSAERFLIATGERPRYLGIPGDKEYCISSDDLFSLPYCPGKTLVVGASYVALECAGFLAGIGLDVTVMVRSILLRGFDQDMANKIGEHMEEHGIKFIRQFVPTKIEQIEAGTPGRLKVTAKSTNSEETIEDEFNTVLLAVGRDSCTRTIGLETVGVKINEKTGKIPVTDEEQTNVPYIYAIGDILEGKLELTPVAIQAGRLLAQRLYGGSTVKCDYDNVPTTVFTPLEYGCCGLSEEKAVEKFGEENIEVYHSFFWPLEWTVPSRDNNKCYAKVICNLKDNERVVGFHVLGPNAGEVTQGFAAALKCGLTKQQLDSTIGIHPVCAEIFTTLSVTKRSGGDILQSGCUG
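Rat TrxR1, dispensed at 90 nM, was prereduced with 400 uM NADPH (final) for 5 min at ~22 deg C, then incubated with compound 15 min before 400 uM selenite. A first-read NADPH fluorescence drop versus no-compound background flagged substrates.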
VDR inhibitor – inhibitors of human vitamin D receptor; P11473; VDR-SRC2-3 peptide fluorescence polarization, 2 h; Potency, µM, for inactives: max response, negative = inhibition, most hits filed as inhibitors; 400,000 tested, 0.93% active; AID 504847
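Inhibition of the VDR/SRC2-3 peptide interaction is quantified by fluorescence polarization. Compounds (23 nl, pintool) incubate with the reagents for 2 hours at ambient room temperature.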
GLS inhibitor – inhibitors of human glutaminase (GLS); Potency, µM (top dose mostly 45.5 µM), for the others: top-dose activity change, negative = inhibition, most hits filed as inhibitors; AID 624170; O94925; 410,000 tested, 0.21% active; GLS enzymatic activity, qHTS titration
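hKGA in 45 mM KH2PO4 (pH 8.2), 0.02% Tween-20 with compound, then 1mM L-Glutamine (stock as added) plus glutamate oxidase/HRP/Amplex red coupling mix. Fluorescence read initially and after 30 min at RT; signal change reflects glutamate formation.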
KAT2A inh – blocks human GCN5L2 histone acetyltransferase; 390,000 tested, 0.21% active; Potency, µM (doses to about 58.9 µM), for inactives: at the highest dose activity change, negative = inhibition, hits mostly inhibitors; GCN5L2 HAT assay, ThioGlo1 CoA-SH fluorescence; Q92830
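Preincubate 20nM GCN5L2 with compound 15 min, RT → add 50uM ThioGlo1 + 75uM H3(1-25) + 70uM acetyl-CoA → read fluorescence 0 and 20 min. Primary qHTS; fluorescent artifacts likely.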
TrxR1 inh – blocks rat thioredoxin reductase 1; O89049; recombinant rTrxR1, NADPH fluorescence consumption, selenite substrate; Potency, µM (top dose mostly 114 µM), inactives show at the top dose activity change, negative = inhibition, usual class: inhibitors; 390,000 tested, 1% active; AID 588453; note: nearly all actives have a fitted effect of over 65% in size
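Rat TrxR1 (90 nM in the dispensed reagent) was pre-reduced with 400 uM NADPH for 5 min at room temperature, then incubated with compound for 15 min. After 400 uM selenite was added, NADPH fluorescence (Ex 340/Em 450 nm) was followed for 8 min.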
Numbers without * were called inactive; ? = inconclusive; . = not tested or not shown; ! = not confirmed by another sample; [ ] = dose if it differs, or a comment. In the library only some 3.8% were active in any assay of this set; here they are far more common. Calls come from the whole dose curve; as a rule, active = well fitted curve in the direction sought with a large enough effect; inconclusive = small, poorly fitted or top-dose-only effect, or another doubt; inactive = no such curve, though single readings can be large; an effect the other way counts as inactive or inconclusive. Unless noted, % is set by controls: 0 for no effect and ±100 for the full control effect; potency is the fitted concentration of half-maximal effect.

SMILES	Sfp inh	TrxR1 substrate	VDR inhibitor	GLS inhibitor	KAT2A inh	TrxR1 inh
CCOC(=O)C(C)Oc1cc(Cl)c(C=O)cc1OC (stereo not drawn)	2%	10%	-6%	-5%	-3%	27%
COC(=O)c1ccc(CSc2nnc(-c3ccccc3)n2C)o1	0%	1%	-3%	3%	-3%	-1%
COc1ccc(Nc2cnn(-c3nc4ccccc4s3)c(=O)c2Cl)cc1	?	-2%	?	-8%	0%	3.2µM*
O=S(=O)(Cc1ccccc1)N(O)c1ccccc1	50µM*	-6%	40µM*	?	-3%	-7%
Cc1ccc(Nc2cc(C)c(O)c(C)c2)cc1	?	10%[57.1 µM]	25µM*	-10%	1%	-17%[57.1 µM]
COc1ccc(/C=N/Nc2cc(C)nc3ccc(OC)cc23)c(OC)c1	50µM*	5%[57.1 µM]	0%	?	-13%	1%[57.1 µM]
COCCN(C(=O)COC(=O)C1COc2ccccc2O1)c1c(N)n(Cc2ccccc2)c(=O)[nH]c1=O (stereo not drawn)	.	-2%	13%	2%	0%	0%
COc1ccc(C(=O)n2cnc(N)n2)cc1	15%	0%[57.1 µM]	-10%	-11%	2.2µM*	13%[57.1 µM]
CSc1ccc(-c2sc(Nc3ccccc3)n[n+]2-c2ccccc2)cc1	?	-4%	-12%	6%	?	-2%
O=C1Cc2cc(NS(=O)(=O)c3cc(F)ccc3F)cc3c2N1CCC3	.	3%[57.1 µM]	4%	-1%	-4%	7%[57.1 µM]
CCOC(=O)Oc1ccc(/C=C2\N=C(C)OC2=O)cc1	-7%	-17%[57.1 µM]	20µM*	?	-9%	-72%
C[C@@H](Cc1cccc(C(F)(F)F)c1)NCCOC(=O)c1ccccc1	7%	.	0%	.	5%[21.4 µM]	.
COc1ccc(CCNC(=O)COc2ccc(-c3ccc(C#N)cc3)cc2)cc1	-14%	-4%	-14%	-8%	-5%	-5%
OCCN(CCO)c1nc(N2CCCCC2)c2nc(N(CCO)CCO)nc(N3CCCCC3)c2n1	-26%	63%[57.1 µM]	-20%	16%	25µM*	?
C[C@@H]1CN([C@@H](C)CO)C(=O)CCCn2nncc2CO[C@H]1CN(C)C(=O)c1ccncc1	.	.	.	-6%	.	.
Cc1cc(=O)[nH]c(NN)n1	45µM*	-1%	-19%	7%	-12%	22%
CCN(CC)C(=S)SSC(=S)N(CC)CC	3.5µM*!	-5%[57.1 µM]	.	35%	?	?
CC(C)C1=C2OC(N)=C(C#N)C(C#N)=C2C(C)CC1 (stereo not drawn)	79µM*	41%[57.1 µM]	11%	0%	-2%	-13%[57.1 µM]
COc1ccccc1N1CCN(C(=O)COc2cc(C)ccc2C)CC1	-7%	-1%	40µM*	3%	1%	6%
CCCC#Cc1cnc2c(c1)C(=O)N([C@H](C)CO)C[C@@H](C)[C@@H](CN(C)C(=O)Nc1cccc(F)c1)O2	.	.	.	8%	.	.
Cc1ccc(-c2n[nH]c3c2C(c2ccccc2Cl)N(c2ccc(C(=O)O)cc2)C3=O)cc1 (stereo not drawn)	.	0%	-19%	7.1µM*	-27%	5%
Cc1nc(C)c(C(=O)Nc2nc3c(C)cccc3s2)o1	50µM*	0%	5%	-15%	-18%	-9%
O=C(COC(=O)c1cc(NS(=O)(=O)c2cccs2)ccc1O)Nc1cc(Cl)ccc1Cl	-12%	22%	7%	9%	-4%	40%
Cc1nc2cnc(N3CCNCC3)nc2n(CCC#N)c1=O	36%	.	-13%	.	28µM*	.
Cc1cc(Cl)ccc1N=c1ssnc1Cl	7.1µM*	-13%	?	39%	28µM*	-28%
SMILES	Sfp inh	TrxR1 substrate	VDR inhibitor	GLS inhibitor	KAT2A inh	TrxR1 inh
CCOC(=O)C1CCN(C(=O)CCc2nc3sc4c(c3c(=O)[nH]2)CCCC4)CC1	.	-3%	-9%	-10%	-9%	-15%
O=C(O)CN1C(=O)/C(=C\c2cc(Br)ccc2OCc2ccccc2Cl)SC1=S	?	-3%	?	-17%	?	-12%
CC(c1ccc(F)cc1)n1c(-c2ccc3ccccc3n2)n[nH]c1=S (stereo not drawn)	?	7%	4%	13µM*	-4%	?
COC(=O)c1c(-c2cccs2)csc1NC(=O)c1ccc(OC)c(OC)c1	.	18%	?	-24%	?	30%
Cc1ccc(NC(=O)Nc2ccc3c(c2)nc(C)n3C)cc1	9%	11%	-13%	1%	-9%	44%
CCN1CCN(Cc2ccc(NC(=O)c3ccc(C)c(NC(=O)N4CCNC4=O)c3)cc2C(F)(F)F)CC1	28%	2%	5%	5%	-3%	10%[57.1 µM]
Cn1c(SCC(=O)Nc2nnc(-c3ccccc3)o2)nnc1C1CC1	?	2%	-5%	11%	-7%	10%
Cc1cccc(NC(=O)c2ccc(-n3cccn3)c([N+](=O)[O-])c2)c1	-2%	1%	3%	-14%	1%	?
CCCCOc1ccc(/C=C/C(=O)Nc2ccc(C(N)=O)cc2)cc1	13%	2%	79µM*	6%	3%	-8%
CC1CCC(NC(=O)C2CCN(c3c4c(nc5ncnn35)CCC4)CC2)CC1 (stereo not drawn)	11%	3%[0.457 µM]	5%	11%	-5%	21%
CC1(C)[C@H]2CC[C@]1(C)[C@@H](OC(=O)C[N+]1(C)CCOCC1)C2	6%	-6%	5%	13%	1%	18%[11.4 µM]
COc1ccc(CCN2C(=O)C=CC2=O)cc1OC	.	6%	?	0%	.	0.63µM*
Cc1cc(C)nc(SCC(=O)Nc2ccc(S(=O)(=O)Nc3ncccn3)cc2)n1	13µM*	-8%	17%	-3%	-7%	-9%
COc1cccc(C(=O)OCC(=O)c2c[nH]c3ccccc23)c1OC	.	5%	-11%	8%	-3%	53%
CCOC(=O)c1c(NC(=O)CN(CC)CC)sc2c1CCC2	2%	4%	-13%	23%	1%	-2%
COc1ccc(-n2c(C)c3c(OC)cccc(=O)c3c2C)cc1	-18%	-5%	-1%	8%	-9%	-13%
CCOC(=O)c1cnc2cc(Cl)c(OC)cc2c1NCC1CCCO1 (stereo not drawn)	-4%	9%	-1%	-12%	-14%	-1%
CCCCn1c(NC(C)=O)c(C#N)c2nc3ccccc3nc21	-6%	78%[57.1 µM]	?	0%	?	16%[57.1 µM]
CCOC(=O)CN(C(=O)CSc1nnc(Cc2ccccc2)n1-c1ccc(C)cc1)c1ccccc1	7%	0%	10%	0%	1%	14%
CC(C)Cc1nnc(NC(=O)CN2C(=O)c3ccccc3C2=O)s1	22µM*	6%[57.1 µM]	11%	20%	-5%	11%
CCc1cc2ccc(C)cc2nc1SCC(=O)N1CCN(C(=O)c2ccco2)CC1	?	4%	79µM*	10%	-5%	4µM*

Screening data from PubChem.
